Among the test systems are DU-145 prostate; K-562 leukemia; MALME-3M melanoma; MDA-MB-231 breast; RXF 393 renal; SF-268 CNS; SF-295 CNS; SF-539 CNS; UACC-257 melanoma; M14 melanoma; HCT-15 colon; HT29 colon; SNB-75 CNS; SNB-19 CNS; U251 CNS; PC-3 prostate; SK-MEL-5 melanoma; UACC-62 melanoma; LOX IMVI melanoma; SK-MEL-28 melanoma.
Test in all cases: NCI-60 one-dose screen, 48 h (100 = growth as untreated, 0 = no growth, -100 = all killed)
What all share (details): 10 µM unless noted

The panel holds about 83,000 compounds, 20% with a hit somewhere; the sample as a whole holds those more often.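 Values shown are percent growth following 48 h exposure of cells in 96-well plates to a single concentration of compound; below 10 was considered active.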 Values without a mark were called inactive. Activity calls are given as the source filed them.

For the molecule `Cc1[nH]c(C(=O)Nc2ccc(C(=O)N3CCN(c4cc5c(cc4F)c(=O)c(C(=O)O)cn5C4CC4)CC3)cc2OC(C)C)c(Cl)c1Cl`, the growth was 87.2% in the assay on DU-145 prostate; 56.4% in the assay on K-562 leukemia; 89% in the assay on MALME-3M melanoma; 80.3% with MDA-MB-231 breast; 82.4% with RXF 393 renal; 78.1% with SF-268 CNS. Also, the growth in the assay with SF-295 CNS was 81.4%; in the assay on SF-539 CNS it was 75.3%; with UACC-257 melanoma, 82.5%; in the assay with M14 melanoma it was 73.2%; with HCT-15 colon, 18.1%; in the assay on HT29 colon it was 37.3%. For the same molecule, the growth in the assay with SNB-75 CNS was 67.8%; in the assay on SNB-19 CNS, 89.8%; in the assay on U251 CNS it was 36.4%; with PC-3 prostate, 59.1%; in the assay with SK-MEL-5 melanoma, 75.3%; in the assay with UACC-62 melanoma, 81.8%. Also, the growth in the assay with LOX IMVI melanoma was 21.6%; with SK-MEL-28 melanoma it was 86.6%.

Consider `O=C(C[C@]1(O)C(=O)Nc2ccccc21)c1cccc(C(F)(F)F)c1`, for which the growth with DU-145 prostate was 99.2%; in the assay on K-562 leukemia it was 96%; with MALME-3M melanoma, 83.1%; with MDA-MB-231 breast it was 91%; in the assay on RXF 393 renal, 101%; in the assay on SF-268 CNS it was 85.8%. In addition, the growth in the assay on SF-295 CNS is 96.3%; in the assay with SF-539 CNS it was 88%; in the assay on UACC-257 melanoma it was 99.7%; in the assay with M14 melanoma it was 93.1%; with HCT-15 colon, 96.5%; with HT29 colon, 96.1%. The growth with SNB-75 CNS was 76.8%; in the assay with SNB-19 CNS, 95.9%; in the assay with U251 CNS, 92.4%; in the assay with PC-3 prostate it was 81.4%; in the assay with SK-MEL-5 melanoma it was 91.7%; with UACC-62 melanoma it was 78.3%. Further, the values for the growth in the assay on LOX IMVI melanoma and with SK-MEL-28 melanoma were 93.2% and 91.6%, respectively.

As for `CCN1C(=O)N(CC)C2C1NN=c1s/c(=C\c3ccccc3F)c(=O)n12` (stereo not given), the growth in the assay on DU-145 prostate is 2.54% (active); in the assay with K-562 leukemia, 8.14% (active); with MALME-3M melanoma, 52.6%; in the assay on MDA-MB-231 breast, 15.2%; with RXF 393 renal, 52%; in the assay with SF-268 CNS, 44.6%. The growth in the assay with SF-295 CNS is 12.4%; in the assay with SF-539 CNS, -18.1% (active); with UACC-257 melanoma, 53.1%; in the assay with M14 melanoma, 2.5% (active); in the assay on HCT-15 colon, 8.45% (active); in the assay with HT29 colon, 1.76% (active). For the same molecule, the growth in the assay with SNB-75 CNS is 10.8%; in the assay on SNB-19 CNS, 31%; with U251 CNS, 1.71% (active); with PC-3 prostate, 25.1%; with SK-MEL-5 melanoma, -21.1% (active); with UACC-62 melanoma it was 34.4%. Also, the growth in the assay on LOX IMVI melanoma is 15.8%; in the assay on SK-MEL-28 melanoma, 61.2%.

Take `Cc1cc(S(=O)(=O)/N=C(\N)n2nc(C)c(C)c2C)c(SCc2ccccc2)cc1Cl`: the growth in the assay with DU-145 prostate is 98.1%; with K-562 leukemia, 30.9%; in the assay on MALME-3M melanoma, 94.1%; in the assay on MDA-MB-231 breast, 89.6%; with RXF 393 renal, 72.9%; in the assay with SF-268 CNS, 86.6%. In addition, the growth with SF-295 CNS is 54.3%; in the assay on SF-539 CNS, 98.8%; with UACC-257 melanoma it was 73.4%; with M14 melanoma, 74.6%; in the assay on HCT-15 colon, 56.6%; with HT29 colon it was 63.7%. In addition, the growth is 79.4% in the assay with SNB-75 CNS; 89.9% in the assay with SNB-19 CNS; 60.8% in the assay with U251 CNS; 40.2% in the assay on PC-3 prostate; 94.7% in the assay on SK-MEL-5 melanoma; 71.1% in the assay on UACC-62 melanoma. In addition, the growth is 66.9% with LOX IMVI melanoma and 91.4% in the assay on SK-MEL-28 melanoma.

Regarding `N#Cc1nc(-c2ccccc2)oc1S(=O)(=O)N1CCN(c2ccccc2)CC1`, the growth with DU-145 prostate was 107%; in the assay on K-562 leukemia it was 34.9%; with MALME-3M melanoma it was 90.1%; in the assay on MDA-MB-231 breast, 105%; with RXF 393 renal, 114%; with SF-268 CNS, 107%. The growth was 105% in the assay on SF-295 CNS; 100% in the assay on SF-539 CNS; 92.7% in the assay on UACC-257 melanoma; 81.1% with M14 melanoma; 44.2% with HCT-15 colon; 86.5% in the assay with HT29 colon. In addition, the growth is 66.7% in the assay on SNB-75 CNS; 99.6% in the assay with SNB-19 CNS; 98.9% in the assay with U251 CNS; 94.9% in the assay on PC-3 prostate; 90% in the assay with SK-MEL-5 melanoma; 84.4% with UACC-62 melanoma. In addition, the growth with LOX IMVI melanoma is 39.7%; in the assay with SK-MEL-28 melanoma, 106%.

With `CCN1C(=S)N(c2ccccc2)C2NC(=S)N(/N=C/C=C/c3ccccc3OC)C21` (stereo not given), the growth in the assay with DU-145 prostate is 7.01% (active); with K-562 leukemia, 8.73% (active); in the assay with MALME-3M melanoma, 54.1%; in the assay on MDA-MB-231 breast, 10.5%; in the assay with RXF 393 renal, 26.3%; in the assay with SF-268 CNS, 54.5%. For the same molecule, the growth was 13.7% with SF-295 CNS; -18.3% (active) with SF-539 CNS; 43.2% in the assay on UACC-257 melanoma; 3.35% (active) in the assay with M14 melanoma; 12.9% with HCT-15 colon; 1.16% (active) in the assay with HT29 colon. In addition, the growth with SNB-75 CNS is -1.02% (active); in the assay on SNB-19 CNS, 31.3%; in the assay with U251 CNS it was 3.1% (active); in the assay with PC-3 prostate, 30.1%; in the assay with SK-MEL-5 melanoma, 14.1%; with UACC-62 melanoma, 25.7%. Moreover, the figures for the growth in the assay with LOX IMVI melanoma and in the assay with SK-MEL-28 melanoma were 15.4% and 47.8%, respectively.

Consider `CNC(=O)c1[nH]cc(-c2ccc(OC)cc2)c1-c1cc(OC)c2c(c1OC)OCO2`, for which the growth is 110% in the assay with DU-145 prostate; 105% with K-562 leukemia; 95% with MALME-3M melanoma; 100% with MDA-MB-231 breast; 97.5% in the assay with RXF 393 renal; 101% with SF-268 CNS. Further, the growth with SF-295 CNS is 97.6%; in the assay with SF-539 CNS it was 103%; in the assay on UACC-257 melanoma, 104%; in the assay with M14 melanoma it was 101%; in the assay with HCT-15 colon, 97.1%; in the assay with HT29 colon it was 108%. Moreover, the growth with SNB-75 CNS was 66.9%; with SNB-19 CNS, 93.9%; with U251 CNS it was 98.4%; in the assay with PC-3 prostate it was 92.1%; in the assay with SK-MEL-5 melanoma, 100%; in the assay on UACC-62 melanoma it was 90%. Further, the growth in the assay on LOX IMVI melanoma was 96.5%; in the assay with SK-MEL-28 melanoma, 101%.

Consider `CN(C)CCNC(=O)c1ccc(-c2nc3ccc4[nH]ncc4c3c3c2C2CCC3C2)cc1` (stereo not given), for which the growth in the assay on DU-145 prostate was 20.8%; with K-562 leukemia, 20.7%; in the assay with MALME-3M melanoma, 28.1%; with MDA-MB-231 breast it was 2.4% (active); in the assay on RXF 393 renal, -30.9% (active); in the assay on SF-268 CNS, 16.8%. For the same molecule, the growth is 40.9% in the assay with SF-295 CNS; 18.5% with SF-539 CNS; 58.7% with UACC-257 melanoma; 31.3% in the assay on M14 melanoma; 41.8% in the assay on HCT-15 colon; 34.4% in the assay on HT29 colon. In addition, the growth in the assay on SNB-75 CNS is -12.4% (active); in the assay with SNB-19 CNS, 60.9%; with U251 CNS, 44.8%; with PC-3 prostate it was 19.9%; in the assay with SK-MEL-5 melanoma, 16.4%; in the assay with UACC-62 melanoma, 31.3%. The growth with LOX IMVI melanoma is 26.2%; in the assay on SK-MEL-28 melanoma it was 46.6%.

For the origin of these results see PubChem BioAssay (NCI).
